Assay outcomes: PubChem BioAssay, several laboratories
A selection: hits, their analogues and other compounds. The true share with any hit is near 2.4%.
PP1 inh = PP1-alpha phosphatase inhibitors, primary screen, counter-screen for PP5 inhibitor project, biochemical, fluorescence, OMFP substrate, single point. Serine/threonine-protein phosphatase PP1-alpha catalytic subunit (Homo sapiens), P62136. 0.9% of 320,000 active. AID 2235, 2010. purified PP1alpha. inhibition, % at 6.7 µM;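 active means inhibition above the mean inhibition of all tested compounds plus 3 SD, computed separately for each screening campaign, cut at about 15% in these data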
Target sequence (P62136 whole entry, looked up): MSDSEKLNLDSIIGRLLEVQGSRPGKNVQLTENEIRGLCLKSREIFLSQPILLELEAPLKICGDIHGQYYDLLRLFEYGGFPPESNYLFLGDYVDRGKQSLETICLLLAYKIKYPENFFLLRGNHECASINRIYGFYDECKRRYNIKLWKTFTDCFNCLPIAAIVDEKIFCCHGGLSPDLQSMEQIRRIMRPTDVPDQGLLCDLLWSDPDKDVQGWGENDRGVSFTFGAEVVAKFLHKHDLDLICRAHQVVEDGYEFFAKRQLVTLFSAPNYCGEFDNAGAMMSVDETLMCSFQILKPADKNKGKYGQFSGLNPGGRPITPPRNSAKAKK
PP5 primary = PP5 phosphatase inhibitors, primary screen, biochemical, fluorescence. purified PP5c, OMFP substrate fluorescence. inhibition, % at 6.7 µM. 0.18% of 320,000 active. AID 1987, 2009;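 active means inhibition above the campaign's mean inhibition across all tested compounds plus 3 SD, cut at about 9.5% in these data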;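 further: 0% = DMSO only and 100% = 100 µM cantharidin control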
NadD inh = inhibitors of S. aureus NadD, primary screen, biochemical, colorimetric, uHTS | Nicotinate-nucleotide adenylyltransferase NadD (Staphylococcus aureus N315) | purified NadD enzyme, colorimetric absorbance read-out | 0.78% of 360,000 active | inhibition, % at 20 µM | AID 602399, 2012; in the data active means inhibition above about 26%
PREPL inhibitor = PREPL enzyme inhibitors, primary screen, biochemical, fluorescence polarization | inhibition, % at 5.96 µM | recombinant PREPL, fluorescence polarization activity-based probe | 0.68% of 320,000 active; in the data active means inhibition above about 43%;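 further: 0% = enzyme with DMSO and 100% = wells lacking enzyme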
Rpn11 inh = Rpn11 (PSMD14) deubiquitinase inhibitors, primary screen, biochemical, fluorescence polarization, uHTS; 0.59% of 360,000 active; inhibition, % at 20 µM; human 26S proteasome, Ub4-pepOG fluorescence polarization; 20S core pre-blocked with epoxomicin; AID 588493, 2011; 26S proteasome non-ATPase regulatory subunit 14 (Homo sapiens), O00487;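 active means inhibition at 20 µM, scaled to each plate's controls, above about 33%, limit read from the data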
Numbers without * were called inactive; x = no result given.

SMILES | PP1 inh | PP5 primary | NadD inh | PREPL inhibitor | Rpn11 inh
CCOC(=O)c1nncc(-c2ccccc2)n1 | 4.8 | 0.1 | -0.6 | -3.7 | 2.0
COc1ccc([C@H]2CC(=O)C=C(c3ccc(C)c4ccccc34)C2)cc1 | 1.5 | 4.0 | -0.1 | 0.5 | 4.3
CC1=C(C#N)C(=O)N(C2CCS(=O)(=O)C2)C(=O)/C1=C\c1ccco1 (centres undefined) | 35.2* | 0.9 | x | 14.6 | x
O=C(NC1CCN(S(=O)(=O)c2cccc([N+](=O)[O-])c2)CC1)C1CCCCC1 | 16.0* | 1.8 | -0.9 | 7.9 | 31.8
CCCOc1ccc(C2C(C(=O)c3ccc(C)o3)=C(O)C(=O)N2Cc2cccnc2)cc1 (centres undefined) | 10.6 | 3.4 | x | 6.3 | x
O=C(O)c1cccc(NC(=S)NC(NC(=O)c2ccccc2[N+](=O)[O-])C(Cl)(Cl)Cl)c1 (centres undefined) | -3.2 | 1.8 | -4.1 | -1.5 | -6.9
C#CCCc1cscc1/C=[N+](\[O-])c1ccc(C(=O)OCC)cc1 | 15.3* | -1.5 | 1.0 | -1.2 | -0.4
CC(C)C(=O)NC(c1cccc([N+](=O)[O-])c1)c1ccc2cccnc2c1O (centres undefined) | 17.0* | 2.2 | 1.2 | 7.8 | 25.8
CC(=O)c1cccc(Nc2nc(-c3cccc([N+](=O)[O-])c3)cs2)c1 | 16.1* | 1.3 | 24.9 | 1.4 | 11.5
Cc1sc2nc(CN3CCOCC3)nc(N3CCN(S(=O)(=O)c4ccccc4)CC3)c2c1C | -2.7 | 2.8 | 3.4 | 24.6 | 3.3
Oc1c(C=Nc2cccc3cccnc23)sc2ccccc12 | 2.8 | 1.8 | x | 44.9* | x
COc1ccc(-n2c(SCC(N)=O)nnc2-c2ccc(NS(=O)(=O)c3ccc(C)cc3)cc2)cc1 | 1.3 | 2.4 | 6.8 | 2.9 | 9.1
CN(C)c1ccc([C@@H]2[C@@H]([N+](=O)[O-])[C@H]3C=Cc4ccccc4N3[C@H]2C(=O)c2ccc(Cl)cc2)cc1 | 16.1* | 0.7 | 13.8 | 34.7 | 69.2*
CN1CCc2c(sc(NC(=O)c3ccc(S(=O)(=O)N4CCOCC4)cc3)c2C(N)=O)C1 | 3.7 | 4.5 | 3.5 | 11.7 | 75.4*
CCCOc1ccc(Cc2nn3c(=O)/c(=C/c4ccco4)sc3nc2=O)cc1 | 2.3 | -0.1 | 4.2 | 9.4 | -0.8
N#C/C(=C\c1ccncc1)c1nc2ccccc2[nH]1 | x | x | -1.2 | x | 18.4
Cc1cc(-c2ccc(N=Nc3c(S(=O)(=O)O)cc4cc(S(=O)(=O)O)cc(N)c4c3O)c(C)c2)ccc1N=Nc1c(S(=O)(=O)O)cc2cc(S(=O)(=O)O)cc(N)c2c1O | 75.8* | 17.7* | x | 23.9 | x
O=C(Nc1ccc(N2CCCC2)cc1)c1ccc(Br)o1 | 14.8 | 5.8 | 43.6* | 33.2 | 4.6
C/C(=N\NC(=O)COc1ccc(C(C)(C)C)cc1)c1ccc(-n2ccnc2)cc1 | 15.3* | 4.0 | 22.1 | 3.9 | 1.6
N#Cc1ccc(-c2ccc(OCC(=O)Nc3cccnc3)cc2)cc1 | x | x | 2.7 | x | -17.2
O=C(Cn1c(NCCO)nc2ccccc21)NCCc1ccccc1 | 2.2 | 2.6 | 0.3 | 0.5 | 6.6
Cc1ccc(NC(=S)NCc2ccc3c(c2)cc(C)n3C)c(C)c1 | 0.8 | 2.0 | 5.7 | 25.1 | 2.3
CCc1nc2ccc(C(=O)NCCCn3ccnc3)cn2c1N(C)Cc1cc2ccccc2s1 | x | x | 15.9 | x | 3.7
CN(C)c1ccc(/C=N/N=C2/NC(=O)/C(=C/c3ccc([N+](=O)[O-])cc3)S2)cc1 | -0.7 | 2.1 | 50.2* | 5.7 | 11.7
O=C(/C=C/c1ccc(OCCCF)cc1)Nc1ccnc(-c2ccncc2)n1 | 15.6* | 2.9 | -3.6 | 1.3 | 0.4
CC(C)c1ccc(S(=O)(=O)/N=C2\C=C(NS(=O)(=O)c3ccccc3)C(=O)c3ccccc32)cc1 | 0.0 | 3.1 | 41.3* | 9.2 | 4.1
CCCn1c2ccc(C)cc2c2n[nH]c(=S)nc21 | -2.3 | 0.2 | -14.3 | -1.1 | 2.5
